# What was measured:
# Experiment in all cases: PBM binding z-score (relative to random genomic background probes); higher = stronger binding; sequences stand for … in GC…GCGATTGACAGCGTAGAATGAAGG
# [1] = test system: FXR:RXRa (NR concentration 270 nM, RXRa partner concentration 90 nM)
# In short: (§1)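 Scanned fluorescence from custom Agilent 4×180K protein-binding microarrays was regression-normalized. Binding z-scores use random background probes as reference. Ligand-free nuclear receptor dimers were incubated on the arrays for 1 h and detected with antibodies against each partner (one per run).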
# [2] = test system: LXRa:RXRa (NR concentration 270 nM, RXRa partner concentration 90 nM)
# In short: as §1
# [3] = test system: LXRa homodimer (NR concentration 270 nM)
# In short: as §1
# [4] = test system: LXRb:RXRa (NR concentration 270 nM, RXRa partner concentration 90 nM)
# In short: as §1
# [5] = test system: LXRb homodimer (NR concentration 270 nM)
# In short: as §1
# [6] = test system: PPARg:RXRa (NR concentration 180 nM, RXRa partner concentration 90 nM)
# In short: as §1
# [7] = test system: PPARg:RXRa 270nM:90nM, anti-RXR (NR concentration 270 nM, RXRa partner concentration 90 nM)
# In short: as §1
# [8] = test system: PPARg:RXRa 30nM:10nM, anti-RXR (NR concentration 30 nM, RXRa partner concentration 10 nM)
# In short: as §1
# [9] = test system: PPARg:RXRa 90nM:30nM, anti-RXR (NR concentration 90 nM, RXRa partner concentration 30 nM)
# In short: as §1
# [10] = test system: PPARg:RXRa DBDmut IVT, anti-RXR (DBD mutation: RXRa K156A/R161A, NR concentration 270 nM, RXRa partner concentration 90 nM)
# In short: as §1
# [11] = test system: PPARg:RXRa IVT, anti-PPARg (NR concentration 270 nM, RXRa partner concentration 90 nM)
# In short: as §1
# [12] = test system: PPARg DBDmut:RXRa IVT, anti-PPARg (DBD mutation: PPARg1 K132A/R137A, NR concentration 270 nM, RXRa partner concentration 90 nM)
# In short: as §1
# [13] = test system: PPARg DBDmut IVT, anti-PPARg (DBD mutation: PPARg1 K132A/R137A, NR concentration 270 nM)
# In short: as §1
# [14] = test system: PPARg homodimer (NR concentration 180 nM)
# In short: as §1
# [15] = test system: PXR:RXRa (NR concentration 270 nM, RXRa partner concentration 90 nM)
# In short: as §1
# [16] = test system: PXR homodimer (NR concentration 270 nM)
# In short: as §1
# [17] = test system: RARa:RXR (NR concentration 270 nM, RXRa partner concentration 90 nM)
# In short: as §1
# [18] = test system: RARa homodimer (NR concentration 270 nM)
# In short: as §1
# [19] = test system: RARb:RXRa (NR concentration 270 nM, RXRa partner concentration 90 nM)
# In short: as §1
# [20] = test system: PPARa:RXRa (NR concentration 270 nM, RXRa partner concentration 90 nM)
# In short: as §1
Sequence,PBM binding z-score [1],PBM binding z-score [2],PBM binding z-score [3],PBM binding z-score [4],PBM binding z-score [5],PBM binding z-score [6],PBM binding z-score [7],PBM binding z-score [8],PBM binding z-score [9],PBM binding z-score [10],PBM binding z-score [11],PBM binding z-score [12],PBM binding z-score [13],PBM binding z-score [14],PBM binding z-score [15],PBM binding z-score [16],PBM binding z-score [17],PBM binding z-score [18],PBM binding z-score [19],PBM binding z-score [20]
CCTACTGGGCCAAAGGTCATTGACTCCAATGCTC,5.27,5.54,4.65,5.25,0.543,12.1,10.3,10.7,11.4,5.27,7.13,0.277,0.152,2.5,5.52,1.32,6.16,0.485,4.53,
CCTACTGGGCCATTGAGAGGTCATTGATCATATG,1.94,3.79,6.21,3.34,0.0421,1.83,2.82,0.314,1.68,4.21,3.95,-0.492,0.0836,2.14,4.37,2.03,4.26,0.245,2.82,
CAAACTAGGTCACGAAAGGTCAAATTCGAATGAC,7.71,8.3,8.38,7.56,3.75,10.6,8.52,7.21,8.47,8.4,9.14,3.89,2.38,4.71,7.07,2.34,7.31,2.58,6,
TAGCCTAGGTCATAGGCCAGTATACCACGCGAAC,4.26,3.46,0.285,2.09,-0.0669,4.51,4.54,2.36,4.03,1.31,3.09,0.284,-0.111,1.91,1.47,-0.481,2.66,-0.0614,3.66,
GCTGCTCGGTCAACTGATGGTCAGCTAAAGCTCG,0.704,0.751,0.0425,-0.248,-0.201,-0.584,-0.239,-0.686,-0.163,0.634,-0.00578,-0.981,-0.237,-0.156,-0.105,-0.492,0.225,-0.934,2.87,
AAATGTAGGTTAAGGGTCATTCAGGTTGGTTCGC,5.31,4.71,3.07,4.53,1.39,11.7,9.63,10.5,10.8,8.02,8.07,2.18,2.05,3.58,5.32,2.61,5.42,2.02,3.7,
TCTAGCAGGCCATAGGGTCACTCAAGAGGTACGG,2.31,1.65,-0.243,1.73,-0.428,2.46,3.27,2.5,3.13,1.23,1.69,-1.22,-0.48,0.644,2.43,-0.246,3.69,0.229,2.75,
TCAGATAGGTAAAGGTGAAAGTCGAACGATATGA,0.962,1.49,-0.219,1.3,-0.401,2.56,3.99,4.4,4.3,2.81,2.22,0.559,0.38,1.31,0.975,0.0879,1.75,0.371,2.16,
TCTCGGAGGACACGAAGGTCAAAGCTTTCCAGAG,2.68,2.91,2.05,2.91,-0.25,1.14,2.53,2.73,2.51,1.76,1.71,-0.973,-1.26,1.25,3.68,2.71,3.62,0.304,3.66,
GCTGCTAGGTCAACTGATGGTCAGCTAGAGCTCG,3.85,2.95,0.128,1.85,0.313,2.7,2.98,0.27,2.01,4.87,3.91,-0.00234,0.522,0.71,1.55,-0.557,2.21,0.274,4.28,
TCTAGTTGGTCAAAGGTCTCACACTCGAAATGCG,1.27,1.49,0.269,1.57,0.449,7.81,7.33,6.65,8.53,3.11,3.77,1.08,1.78,2.48,1.34,0.942,1.89,1.17,1.88,
AGTCAAAGTTCAGGACGAGGTAATGTAAAGCACG,4.1,3.43,1.28,1.77,0.372,4.31,4.68,2.03,4.01,-0.319,1.45,-0.174,0.146,1.53,3.18,1.4,2.5,0.661,4.23,
CATACTAGGTCAAAGGTCAAAGTCGAGCCAACCA,8.57,7.39,7.06,7.48,3.69,13.2,10.9,12.6,12.5,7.72,8.62,2.89,3.65,3.93,6.81,1.91,8.63,1.65,5.97,
CCCGCTAGGTCATGGTCAGCTAATCTACAGTATG,3.68,2.72,0.611,2,-0.348,2.43,2.82,0.967,1.94,3.87,3.52,-0.299,-0.741,1.77,1.49,-0.038,2.33,0.196,3.83,
CCTAGTAGGTTATGGGGCATTCAGGCAACGGTGA,0.561,0.515,-0.0293,0.689,-0.176,5.47,5.67,4.4,6.07,4.52,5.34,0.403,-0.728,1.28,0.0613,0.02,0.431,0.456,1.13,
CCTGCTAGTTCAATGGTCAGCTAAAGCAGCTCGC,-0.115,0.171,-0.297,0.044,-0.17,-0.523,0.0511,-0.764,-0.0476,0.00571,-0.344,-0.548,-1.19,0.058,0.465,-0.0496,0.242,-0.645,1.49,
TAGCCTAGGTCATTCAGGGGCTAGTATAGAAAGC,4.83,3.69,0.257,2.77,0.83,2.12,2.22,0.575,1.45,1.49,2.56,-0.0413,0.573,1.3,2.36,-0.268,2.79,-0.106,3.76,
CGTCCAACGTCAGCAGGTCAGTGAAAGCGACGTG,-0.27,-0.136,-0.366,-0.0519,-0.788,-0.188,-0.476,-0.755,-0.842,0.148,0.161,-0.345,-1.13,-0.114,0.174,-0.448,0.556,-0.438,1.82,
CCTAGCCGGCCAATCTGGGTCACTCAAGGCTTGA,0.614,0.785,0.0438,1.02,-0.78,1.68,2.15,-0.425,1.27,3.39,4.68,-0.873,-0.666,0.858,1.03,-0.396,2.24,-0.278,1.4,
GCTGCTAGGTCGACTGATGGTCAGCTAAAGCTCG,-0.376,-0.522,-0.803,-0.528,-1.35,-0.467,-0.365,-0.591,-0.382,1.27,0.463,-1.49,-1.06,-0.687,-0.436,-1.21,0.0289,-1.87,1.37,
CCTTACGGGTCAGTGACAGGTTATAGCATTTGGA,4.29,3.37,0.351,2.96,-0.126,1.94,2.4,0.815,1.86,1.83,1.86,0.385,0.16,1.97,2.36,0.241,3.19,0.476,3.5,
ATATGTAGGTTCCATCCGGGTCATTCAGGCTATG,1.31,1.3,0.192,1.88,0.514,2.33,2.26,0.557,1.74,4.13,4.29,1.99,1.93,2.32,3.14,2.22,2.86,0.215,1.43,
AGAATGAGGTTACACGTAGATCAGGGAAGAAAGT,2.62,1.97,-0.126,1.74,-0.022,2.84,2.76,0.95,1.91,4.19,3.53,1.09,0.468,1.27,1.36,-0.00272,1.84,0.499,2.07,
CGAACTAGTTCAAGGACAGTGAATCTCCGCACGC,0.282,0.229,-0.253,-0.107,-0.693,,0.0328,-0.735,-0.0258,0.894,-0.296,-0.635,-0.503,0.151,0.352,0.308,0.402,-0.835,1.53,
CGAACTAGGTCAAAGGGCAGTGAAAGGCGACGTA,5.16,3.62,-0.00961,2.68,-0.302,,10.2,10.2,11.2,8.19,8.52,,0.155,2.2,2.96,-0.191,4.78,-0.269,4.31,
CCGACTGGGGCAAAGGTCACCATACTCAGTACGA,4.94,4.64,1.94,4.54,-0.206,,10,12.4,11.1,5.43,6.94,0.0184,-0.117,4.04,5.34,0.429,,1.73,4.73,
TCGAGTAGGTTACGGGGGCATTCACGGATGAAGA,2.41,2.89,0.361,4.92,,5.82,6.16,3.37,5.06,5.07,6.04,,,2.12,3.21,1.4,3.16,0.0892,2.51,4.38
CAAACTAGGTCACAGGGGTCAAAGTCCGTGCGTA,7.54,6.48,5.12,6.61,1.67,,8.74,7.69,9.17,8.38,9.12,4.98,3.18,3.99,6.9,8.47,8.18,1.96,5.46,
